Compounds without any hit were thinned out: in the full panel of roughly 83,000, 20% have a hit.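 For each line, cells grew in 96-well plates with the test compound present at a single concentration for 48 hours.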 A number with no mark means an inactive call. The source made the active and inactive calls. The calls were made as follows: active = growth percent below 10; inactive = the rest.

Among the test systems are NCI-H23 lung; NCI-H226 lung; NCI-H322M lung; HOP-62 NSCLC; NCI-H460 lung; HOP-92 NSCLC; NCI-H522 lung; A549/ATCC NSCLC; 786-0 renal; DU-145 prostate; K-562 leukemia; MALME-3M melanoma; MDA-MB-231 breast; RXF 393 renal; SF-268 CNS; SF-295 CNS; SF-539 CNS; UACC-257 melanoma; M14 melanoma.
Common to all, as to test: NCI-60 one-dose screen, 48 h (100 = growth as untreated, 0 = no growth, -100 = all killed)
Common to all, as to conditions: 10 µM unless noted

Turning to `C=C(Cl)COC(=O)C(C)(C)O`, the growth with NCI-H23 lung is 99.4%; in the assay with NCI-H226 lung it was 113%; in the assay on NCI-H322M lung, 90%; in the assay with HOP-62 NSCLC, 105%; with NCI-H460 lung it was 104%; in the assay with HOP-92 NSCLC, 103%. The growth in the assay on NCI-H522 lung was 93.8%; with A549/ATCC NSCLC it was 94%; in the assay on 786-0 renal, 101%; in the assay with DU-145 prostate, 102%; with K-562 leukemia, 93.7%; with MALME-3M melanoma it was 98.7%. For the same compound, the growth in the assay on MDA-MB-231 breast is 121%; with RXF 393 renal, 111%; in the assay on SF-268 CNS, 101%; in the assay with SF-295 CNS it was 102%; in the assay on SF-539 CNS it was 102%; in the assay with UACC-257 melanoma, 92.2%. Also, the growth with M14 melanoma is 103%.

As to `Cl.Fc1c[c-]c(-c2ccccn2)c(F)c1.[Pt].c1ccc([PH+](C[PH+](c2ccccc2)c2ccccc2)c2ccccc2)cc1`, the growth was -78.1% (active) with NCI-H23 lung; -65.9% (active) with NCI-H226 lung; -98.3% (active) in the assay on NCI-H322M lung; -55.4% (active) in the assay with HOP-62 NSCLC; -63.5% (active) with NCI-H460 lung; -74.2% (active) in the assay on HOP-92 NSCLC. The growth was -60.1% (active) in the assay on NCI-H522 lung; -58.5% (active) in the assay with A549/ATCC NSCLC; -68.1% (active) in the assay on 786-0 renal; -94.8% (active) in the assay on DU-145 prostate; -18.5% (active) with K-562 leukemia; -92.9% (active) with MALME-3M melanoma. Also, the growth in the assay on MDA-MB-231 breast was -83.8% (active); in the assay with RXF 393 renal it was -91.6% (active); in the assay on SF-268 CNS it was -70% (active); in the assay with SF-295 CNS it was -87.6% (active); with SF-539 CNS it was -86.4% (active); in the assay on UACC-257 melanoma, -48.6% (active). The growth in the assay on M14 melanoma was -87.1% (active).

For `CN1C[C@@H](c2ccc(Cl)cc2)[C@]2(NC(=S)N(c3ccccc3)C2=O)[C@@]12C(=O)NC1C=CC(Br)=C[C@H]12` (some centres not stated), the growth with NCI-H23 lung was 76.1%; with NCI-H226 lung, 66%; in the assay with NCI-H322M lung it was 77.4%; in the assay on HOP-62 NSCLC, 79.5%; in the assay with NCI-H460 lung it was 65.5%; in the assay with HOP-92 NSCLC, 19.7%. For the same compound, the growth in the assay on NCI-H522 lung is 49.3%; in the assay with A549/ATCC NSCLC it was 56.9%; in the assay with 786-0 renal, 54.3%; in the assay with DU-145 prostate it was 85%; in the assay with K-562 leukemia, 34.8%; with MALME-3M melanoma, 108%. Moreover, the growth in the assay with MDA-MB-231 breast was 60.8%; with RXF 393 renal, 68.4%; with SF-268 CNS it was 58.1%; with SF-295 CNS it was 80.6%; with SF-539 CNS, 84.8%; in the assay with UACC-257 melanoma it was 71.4%. The growth in the assay with M14 melanoma is 39.4%.

Take `COc1cc2ccccc2cc1C(=O)NC(=S)Nc1ccc(-c2nc3ccccc3[nH]2)cc1`: the growth with NCI-H23 lung is 72.9%; with NCI-H226 lung it was 102%; in the assay with NCI-H322M lung, 90.9%; in the assay on HOP-62 NSCLC, 79.9%; with NCI-H460 lung, 69.1%; in the assay on HOP-92 NSCLC it was 93.7%. The growth with NCI-H522 lung was 89.6%; in the assay on A549/ATCC NSCLC it was 92.1%; in the assay on 786-0 renal it was 38%; in the assay with DU-145 prostate, 56.1%; in the assay with K-562 leukemia it was 75.6%; in the assay on MALME-3M melanoma it was 48%. In addition, the growth was 52.9% in the assay on MDA-MB-231 breast; 86.2% in the assay on RXF 393 renal; 62% with SF-268 CNS; 80.5% in the assay with SF-295 CNS; 14.7% with SF-539 CNS; 98% with UACC-257 melanoma. Also, the growth with M14 melanoma was 79.3%.

On to `N#C/C(=C\c1ccc2c(c1)OCO2)n1nnc2ccccc21`, for which the growth is 10.9% in the assay with NCI-H23 lung; 8.93% (active) in the assay with NCI-H226 lung; 9.39% (active) in the assay on NCI-H322M lung; 28.7% in the assay on HOP-62 NSCLC; 0.341% (active) in the assay on NCI-H460 lung; -2.71% (active) with HOP-92 NSCLC. Also, the growth in the assay with NCI-H522 lung is 14%; in the assay with A549/ATCC NSCLC, 17.1%; with 786-0 renal it was 6.58% (active); in the assay on DU-145 prostate, -38% (active); with K-562 leukemia, 14.2%; in the assay with MALME-3M melanoma it was 25.8%. Also, the growth with MDA-MB-231 breast was -31.9% (active); in the assay with RXF 393 renal, -44.8% (active); with SF-268 CNS it was 22.9%; in the assay on SF-295 CNS, -5.56% (active); in the assay on SF-539 CNS, -61.4% (active); with UACC-257 melanoma, 64.4%. In addition, in the assay on M14 melanoma, the growth was 2.76% (active).

In the case of `Clc1ccc(/C=C/c2nc(Nc3ccc(Cl)cc3)c3ccccc3n2)cc1`, the growth in the assay on NCI-H23 lung was 93.1%; with NCI-H226 lung it was 92.6%; in the assay with NCI-H322M lung, 96.4%; in the assay on HOP-62 NSCLC it was 120%; in the assay with NCI-H460 lung, 103%; in the assay on HOP-92 NSCLC, 107%. Further, the growth is 90.8% with NCI-H522 lung; 102% in the assay with A549/ATCC NSCLC; 102% in the assay on 786-0 renal; 118% in the assay with DU-145 prostate; 103% with K-562 leukemia; 105% in the assay on MALME-3M melanoma. Besides, the growth in the assay with MDA-MB-231 breast was 93.7%; in the assay on SF-268 CNS, 102%; in the assay with SF-295 CNS it was 100%; in the assay with SF-539 CNS it was 96.1%; in the assay on UACC-257 melanoma it was 98.9%.
